Bioassay records as filed in PubChem.
The list is not random: actives were taken first. Their share in the collection is about 2.8%.
GLP1R ag: qHTS of GLP-1 Receptor Agonists. HEK293 GLP-1R CRE-luciferase, luminescence, 4-6 h; cells express a hypersensitive GLP-1R form. Glucagon-like peptide 1 receptor (Homo sapiens), P43220. Potency, µM (highest dose often 45.6 µM), for the others: top-dose activation, hits mostly activators. actives 0.007% (n = 380,000); also: potency is read from the fitted curve at half-maximal effect; % of control where 0% means no effect
Target sequence (P43220 whole entry, looked up): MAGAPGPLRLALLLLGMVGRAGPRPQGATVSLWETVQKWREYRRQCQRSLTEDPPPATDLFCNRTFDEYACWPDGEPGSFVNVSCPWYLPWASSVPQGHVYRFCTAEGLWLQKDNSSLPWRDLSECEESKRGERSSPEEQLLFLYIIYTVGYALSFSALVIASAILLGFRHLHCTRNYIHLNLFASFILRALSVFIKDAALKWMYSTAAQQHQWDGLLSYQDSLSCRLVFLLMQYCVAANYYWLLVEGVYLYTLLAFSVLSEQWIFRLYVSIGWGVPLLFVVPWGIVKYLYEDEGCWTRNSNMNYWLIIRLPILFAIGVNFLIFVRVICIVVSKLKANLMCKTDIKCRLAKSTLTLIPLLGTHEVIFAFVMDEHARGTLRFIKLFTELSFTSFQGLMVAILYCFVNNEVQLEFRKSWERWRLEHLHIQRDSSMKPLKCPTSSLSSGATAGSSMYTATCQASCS
KCNH2 3.1 block: qHTS for Inhibitors of KCHN2 3.1: Mutant qHTS; activity change, % (tested at about 1.8 µM); U2OS KCNH2 3.1, thallium flux FluxOr; active compounds read low; AID 720553, 2013; Potassium voltage-gated channel subfamily H member 2, brain isoform KCNH2 3.1 (human); actives 0.95% (n = 340,000);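 active = maximum activity change below -70%; inconclusive = maximum activity change from -70% to -50%; inactive = maximum activity change above -50%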;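 also: thallium influx rate constant from kinetic fluorescence after stimulation buffer; % is scaled to controls: 0 for no effect and ±100 for the full control effect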
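Steps: virus added to U2OS suspension (4 h, RT, dark); medium with 10% FBS added, cells plated, 37 C overnight; FluxOr/Red40 loading buffer 45 min RT; stimulation buffer, 2 min kinetic read; rate constant normalized.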
KCNH2 WT inh: qHTS for Inhibitors of KCHN2 3.1: Wildtype qHTS; U2OS, BacMam KCNH2, thallium flux FluxOr; active compounds read low; activity change, % at 1.84 µM; actives 0.37% (n = 340,000); AID 720551, 2013;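 active = maximum activity change below -70%; inconclusive = maximum activity change between -70% and -50%; inactive = maximum activity change above -50%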; also: % is scaled to controls: 0 for no effect and ±100 for the full control effect
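U2OS cells were transduced with wild-type KCNH2 virus (2.03 x 10^8 / mL) for 4 h at room temperature, then cultured overnight at 37 C. Thallium flux was read with FluxOr dye. Rate constants were normalized to DMSO controls.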
HEK293 tox: qHTS of GLP-1 Receptor Inverse Agonists: Cytotox Screen; HEK293 cAMP-luciferase reporter cells, luminescence, 24 h; Potency, µM (highest dose often 38.3 µM), for the others: top-dose activity change, negative = inhibition, usual class: inhibitors; AID 624418, 2012; actives 0.13% (n = 410,000);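 also: loss of luciferase light is scored as toxicity; potency is read from the fitted curve at half-maximal effect; % is scaled to controls: 0 for no effect and ±100 for the full control effect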
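1536-well qHTS counterscreen of the MLSMR; 200 cells/uL, 12 h pre-incubation, 23 nL cpd, 24 h at 37 deg C 5% CO2, luciferase detection reagent, 12 min RT, luminescence. Inhibition = undesired.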
GLS inhibitor: qHTS for Inhibitors of Glutaminase (GLS); Glutaminase kidney isoform, mitochondrial (Homo sapiens), O94925; GLS enzymatic activity, qHTS titration; Potency, µM (top dose mostly 45.5 µM), inactives show at the top dose activity change, negative = inhibition, usual class: inhibitors; actives 0.21% (n = 410,000); AID 624170, 2012; also: potency is read from the fitted curve at half-maximal effect; % is scaled to controls: 0 for no effect and ±100 for the full control effect
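hKGA in 45 mM KH2PO4 pH 8.2, 0.02% Tween-20 with pin-transferred compounds; 1 mM L-glutamine (stock) plus glutamate oxidase/HRP/Amplex Red coupling added. Fluorescence read initially and after 30 min at RT.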
GLP-1R inv ag: qHTS of GLP-1 Receptor Inverse Agonists (Inhibition Mode); Glucagon-like peptide 1 receptor (Homo sapiens), P43220; HEK293 GLP-1R CRE-luciferase, luminescence, 24 h; GLP-1R form is constitutively active; Potency, µM (highest dose often 38.3 µM), for inactives: at the top dose activity change, negative = inhibition, hits mostly inhibitors; actives 1.6% (n = 410,000); AID 624417, 2012; also: potency is read from the fitted curve at half-maximal effect; % is scaled to controls: 0 for no effect and ±100 for the full control effect; nearly all actives have a fitted effect of over 55% in size
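HEK293 cells stably co-expressing a cAMP-responsive luciferase reporter and constitutively active GLP-1R were seeded, incubated 12 h, then exposed to compounds for 24 h at 37 C. Luminescence was read 12 min after detection reagent; inverse agonists lower signal.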
The depositor's hits bear a star; i = inactive; ? = inconclusive; / = not tested or not shown; [ ] = another dose, or the depositor's remark. Unless noted, calls follow the shape of the dose curve; as a rule, active = well fitted curve in the direction sought with a large enough effect; inconclusive = small, poorly fitted or top-dose-only effect, or another doubt; inactive = no such curve, though single readings can be large; an effect the other way counts as inactive or inconclusive.

SMILES	GLP1R ag	KCNH2 3.1 block	KCNH2 WT inh	HEK293 tox	GLS inhibitor	GLP-1R inv ag
O=C(CCCN1CCC(NC(=O)c2ccccc2)CC1)c1ccc(Cl)cc1	-6%	-106*	-4	2%	-4%	11%
Cc1cc(C)nc(-n2nc(C)cc2NC(=O)CNCc2ccccc2)n1	-14%	-3	8	-1%	-1%	16%
Cc1cc(C)c2cc(C(=O)N(C)C3CCN(C)CC3)[nH]c2c1	9%	3	-1	7%	-5%	5µM*
CCC(C)n1c(=N)c(C(=O)NCc2ccccc2)cc2c(=O)n3cc(C)ccc3nc21 (configuration not stated)	-1%	/	/	77%	-12%	20%
Cc1cc2nc(-c3ccc(OCc4ccccc4C)cc3)cc(C(F)(F)F)n2n1	1%	/	/	5%	-5%	18%
CCN(CC)C(=O)C1=C(C)N(Cc2ccc(C(C)(C)C)cc2)C(=O)C(CC(=O)NC(c2ccccc2)c2ccccc2)C1 (configuration not stated)	6%	-18	-3	-24%	4%	7.9µM*
Cn1c(C=O)c(C#Cc2ccccc2)c2ccccc21	16%	-1	-3	58%	0%	?
OC(CCCN1CCCCC1)(c1ccccc1)c1ccc(C(F)(F)F)cc1 (configuration not stated)	5%	-73*	2	-28%	-4%	?
CCCCOC(=O)c1ccc(Nc2ncnc3[nH]ncc23)cc1	20%	/	/	19%	-6%	9%
Cc1ccc(C(=O)NC2CCS(=O)(=O)C2)cc1S(=O)(=O)N1CCCCCC1 (configuration not stated)	6%	-114*	14	6%[7.66 µM]	1%	4%[7.66 µM]
C=CCn1c(-c2csc(-c3ccccc3)n2)n[nH]c1=S	7%	1	6	11µM*	?	?
COC(=O)c1cc(C(=O)N2CCN(C(=O)c3ccco3)CC2)cc([N+](=O)[O-])c1	-13%	-22	3	0%	-3%	1%
CC(C)Nc1ccc(Nc2ccnc3cc4ccccc4cc23)cc1	-6%	-91*	4	4.5µM*	-23%	3.2µM*
Fc1ccc(Nc2nc(NCc3ccco3)c3ccccc3n2)cc1	2%	-92*	-13	?	8%	3.5µM*
CCN(CC)CCCN(C(=O)c1ccc(OC)cc1)c1nc(-c2ccc(OC)cc2)cs1	2%	-95*	?	-21%	1%	?
Cc1ccc(S(=O)(=O)c2nc(-c3ccccc3Cl)oc2N2CCCCCC2)cc1	/	/	/	0%	4%	?
COc1cc(NC(=O)NCCN2CCN(c3ccc(Cl)cc3)CC2)ccc1C	0%	-82*	-38	-8%	9%	?
COc1ccccc1C1C(C(=O)Nc2ccccc2)=C(C)Nc2nc(-c3ccccc3)nn21 (configuration not stated)	-3%	/	/	-9%	-8%	-55%
COC(=O)C1=C(C)N=C2SC(C#N)=C(N)N2C1c1cc(OC)c(OC)c(OC)c1 (configuration not stated)	27%	-10	1	37%	11%	-13%
CCCCNC(=O)CN1CCN(Cc2ccc3cc(OC)ccc3c2)CC1	-1%	-84*	-15	2%	4%	?
COc1ccccc1CCNC(=O)Cc1c(C)c2cc3c(C(C)(C)C)coc3c(C)c2oc1=O	/	/	/	-1%	-9%	4%
O=C(Cc1cn(Cc2cccc(Cl)c2)c2ccccc12)N1CCCCCC1	1%	18	-10	0%	7%	10µM*
O=C(COc1ccccc1F)Nc1ccc(S(=O)(=O)Nc2nccs2)cc1	4%	-2	-4	5%	10%	13%
NC(=O)CC(NC(=O)Cc1ccc(Cl)cc1)c1ccc(NCC2CC2)c([N+](=O)[O-])c1 (configuration not stated)	1%	-42	-194*	-9%	-7%	?
O=C(O)c1cc(Cl)n[nH]c1=O	-8%	/	/	-1%	1%	26%
SMILES	GLP1R ag	KCNH2 3.1 block	KCNH2 WT inh	HEK293 tox	GLS inhibitor	GLP-1R inv ag
Cc1ccc(Cl)cc1NC(=O)C1CCCN(S(=O)(=O)c2c(C)noc2/C=C/N(C)C)C1 (configuration not stated)	/	/	/	2%	11%	-17%
O=C(Nc1ccccn1)c1cc(-c2ccc(Cl)s2)nc2ccccc12	-2%	-13	3	-9%	-1%	?
CCOC(=O)c1c(C)n(-c2ccccc2)c2ccc(O)c(CN(C)C)c12	8%	-9	4	-9%	?	8.9µM*
O=C(O)C1Nc2c(C(F)(F)F)ccc(Cl)c2C2C=CCC12 (configuration not stated)	-8%	13	-5	-5%	-23%	-17%
Cn1c(NCC(O)c2ccccc2)nc2c1c(=O)n(Cc1ccc(Cl)c(Cl)c1)c(=O)n2C (configuration not stated)	-40%	-28	-1	-10%	6%	3.2µM*
CCCC12CN3CC(CCC)(CN(C1)C3c1ccc(OC(C)C)cc1)C2=O (configuration not stated)	/	/	/	4%	-8%	10%
O=C(NCc1ccccc1)C(c1ccc(C(F)(F)F)cc1)n1c(=O)c(-c2cc3ccccc3[nH]2)nc2ccccc21 (configuration not stated)	/	/	/	i	/	4.5µM*
CCC(NC(=O)c1ccc2nc(Cc3ccc(OC)cc3)oc2c1)c1ccncc1 (configuration not stated)	-7%	-105*	12	-12%	-1%	-30%
Cc1ccc(C(C)C)cc1S(=O)(=O)NC1CC(C)(C)NC(C)(C)C1	4%	10	6	-15%	-1%	8.9µM*
COc1ccc(NC(=O)Cn2nc(C(=O)O)c3ccccc3c2=O)cc1Cl	7%	-14	3	3%	-1%	13%
CCOC(=O)c1c(C)n(-c2ccc(C)cc2)c2ccc(OCC(O)CN3CCN(C)CC3)cc12 (configuration not stated)	17%	3	0	?	-3%	5µM*
O=C1c2[nH]nc(-c3ccccc3O)c2C(c2ccc(F)cc2)N1CC1CCCO1 (configuration not stated)	-5%	-1	4	-21%	-6%	0%
